An excerpt weighted towards active compounds, which were near 7.1% of everything screened.
Marburg entry: qHTS for Inhibitors of binding or entry into cells for Marburg Virus; Potency, µM (highest dose often 49.2 µM), for inactives: at the highest dose activity change, negative = inhibition, most hits filed as inhibitors; AID 720532, 2013; Marburg virus pseudotype entry/binding inhibition, cell-based; 6.5% of 18,000 active
Lassa entry: qHTS for Inhibitors of binding or entry into cells for Lassa Virus; Lassa virus pseudotyped entry inhibition, cell-based qHTS; Potency, µM (titrated, usually from 49.2 µM), for the others: at the highest dose activity change, negative = inhibition, hits mostly inhibitors; 4.1% of 18,000 active
Numbers without * were called inactive; ? = inconclusive; . = not tested or not shown; ! = a repeat was not active; [ ] = remark or other dose. The call rests on the fitted dose curve; tested in HEK293 cells. On the % scale 0 is the no-effect control and ±100 the full control effect; potency means the concentration at half of the fitted maximal effect.

SMILES | Marburg entry | Lassa entry
Cc1cnc(-n2ncc(C(=O)NCCCc3ccncc3)c2C)nc1-c1ccc(F)cc1 | 20µM* | -12%
O.O=C([O-])CC([S-])C(=O)[O-].[Au+].[Na+].[Na+] (centres undefined) | 10% | -1%
OCCN1CCN(CC/C=C2/c3ccccc3Sc3ccc(C(F)(F)F)cc32)CC1 | 5.6µM* | 13µM*
C[C@H]1[C@H]2Cc3ccc(O)cc3[C@]1(C)CCN2CCc1ccccc1 | 18µM* | 32µM*
S=c1nc[nH]c2nc[nH]c12 | 13µM* | 14µM*
CC(CCN1CCCc2nc(C)c(C)cc21)=NO[C@H](C)c1cn([C@@H]2COC[C@@H]2O)nn1 | 7%[8.59 µM] | .
CC(C)c1c(C(=O)NCCN2CCOCC2)cnn1-c1nccc(-c2ccco2)n1 | 14% | 3%
NC[C@@H]1O[C@H](C23CC4CC(CC(C4)C2)C3)Cc2c1ccc(O)c2O | 13µM* | ?
Cc1ccc(-c2ccnc(-n3ncc(C(=O)NCCN4CCOCC4)c3C3CC3)n2)o1 | 9% | -1%
CCOCN(C(=O)CCl)c1c(C)cccc1CC | -9% | -3%
O=[N+]([O-])c1ccc(/C=N\O)o1 | 16% | -2%
Cc1ncc2c(c1CNS(=O)(=O)N(C)C)CCN(C(=O)c1c(F)cccc1F)C2 | -9% | -8%
COC(=O)c1cc2c(s1)-c1ccccc1OC2 | 33% | 2%
CCOC(=O)CN1C(=O)[C@]2(OCCC=C[C@@H]2C)c2c(Br)cccc21 | -20%[8.59 µM] | 21%[8.59 µM]
CC(C)(c1ccc(OCC2CO2)cc1)c1ccc(OCC2CO2)cc1 (centres undefined) | 7.1µM*! | 8.9µM*!
CC[C@@]1(O)C(=O)OCc2c1cc1n(c2=O)Cc2cc3ccccc3nc2-1 | 2.2µM* | ?
CO[C@@H]1[C@@H](O[C@@H]2O[C@H](C)[C@@H](O[C@H]3C[C@@](C)(O)[C@@H](O)[C@H](C)O3)[C@H](N(C)C)[C@H]2O)[C@@H](CC=O)C[C@@H](C)[C@@H](O[C@@H]2CC[C@H](N(C)C)[C@@H](C)O2)/C=C/C=C/C[C@@H](C)OC(=O)C[C@H]1O | ? | 10%[17.8 µM]
COc1ccccc1C1CN(Cc2cccc(C)n2)Cc2ccccc2O1 (centres undefined) | 5.6µM* | 7.1µM*
OC(c1ccc2c(c1)CN(Cc1cccc3nccnc13)CCO2)C1CCCCC1 (centres undefined) | -7% | -1%
Nc1nc2c(ncn2[C@@H]2O[C@H](COP(=O)(O)OP(=O)(O)O)[C@@H](O)[C@H]2O)c(=O)[nH]1 | 15% | 22%
CC(C)n1cnc2c(C(=O)N[C@H]3CN4CCC3CC4)cc(Cl)cc21 | 7.1µM* | 35µM*!
C=CCN1C(=O)C2(CC(C)=C[C@@H](C)O2)c2c(Br)cccc21 (some centres undefined) | 26%[8.59 µM] | -1%[8.59 µM]
CC1(C)C(OC(=O)CCC(=O)O)CC[C@]2(C)C1CC[C@@]1(C)C2C(=O)C=C2[C@@H]3C[C@@](C)(C(=O)O)CC[C@]3(C)CCC21C (some centres undefined) | 7% | -21%
Cn1cc(CNC2CCN(c3cccc(NC(=O)c4cccnc4)c3)CC2)cn1 | -17% | -6%
C=C1CC[C@@]2(O)[C@H]3Cc4ccc(O)c5c4[C@@]2(CCN3CC2CC2)[C@H]1O5 | -12% | -14%
SMILES | Marburg entry | Lassa entry
CN1CC(O)C2=CC(=O)C(=O)C=C21 (centres undefined) | 8.9µM* | 1%
COc1ccc(/C=C/C(=O)O)cc1OC | 11% | 35%
CC1CC[C@@]2(OC1)OC1C(O)C3C4CC[C@H]5CC(O[C@@H]6O[C@@H](CO)[C@H](OC7OC(CO)C(O)C(OC8OCC(O)C(O)[C@H]8O)[C@@H]7O[C@@H]7OC(CO)[C@H](O)[C@@H](O[C@@H]8OC(CO)C(O)C(O)C8O)C7O)C(O)C6O)C(O)C[C@]5(C)C4CC[C@]3(C)C1C2C (some centres undefined) | ? | 14µM*
CCc1cc(S(=O)(=O)O)c2cc(C(C)C)cccc1-2 | 19% | 8%
COc1cc(CN2CCOc3ccc(CN4CCN(CCO)CC4)cc3C2)ccc1F | 3% | 14%
CCCCCC(=O)CC[C@@H]1[C@@H](C/C=C\CCCC(=O)O)[C@@H](O)C[C@H]1O | 4% | -14%
C[C@@H]1[C@@H]2Cc3ccc(O)cc3[C@@]1(C)CCN2CC1CC1 | -14% | -9%
CC(C)[C@@]1(NC(=O)[C@@H]2C[C@@H]3c4cccc5[nH]cc(c45)C[C@H]3N(C)C2)O[C@@]2(O)[C@@H]3CCCN3C(=O)[C@H](Cc3ccccc3)N2C1=O | 7.1µM* | 35µM*!
Oc1cc2c(cc1O)[C@@H]1c3ccc(O)c(O)c3OC[C@]1(O)C2 | 5.6µM* | -20%
CCCS(=O)(=O)NCc1c(C)ncc2c1CCN(C(=O)c1cccc(C(F)(F)F)c1)C2 | -18% | -14%
O=C1OCCN1C(=O)[C@H]1[C@H](c2ccc(F)cc2)C(c2ccc(F)cc2)=NN1c1ccccc1 | -6% | -11%
CCC(O)c1ccccc1 (centres undefined) | 8% | -8%
COC(=O)[C@]12CCC(C)(C)C[C@H]1[C@H]1C(=O)C=C3[C@@]4(C)C=C(C#N)C(=O)C(C)(C)[C@@H]4CC[C@@]3(C)[C@]1(C)CC2 | 3.2µM* | 3.5µM*
CC(C)NC[C@@H](O)COc1ccc(CC(N)=O)cc1 | -24% | 1%
C=C(C(C)=O)C(O)/C=C/c1ccco1 (centres undefined) | -10% | 4%
N[C@H](C(=O)O)[C@H](O)C(=O)O | 14µM*! | ?
COc1ccc(C(OCCN2CCC[C@H](C(=O)O)C2)(c2ccc(OC)cc2)c2ccc(OC)cc2)cc1 | -25% | 4.5µM*
CCN(CC)CCOC(=O)C1(c2ccccc2)CCCC1 | -31% | -25%
CCCCCCCCNCCS(=O)(=O)NCc1ccccc1OC | ? | -8%
CCCCN1C[C@H](C)[C@@H](CC(=O)Nc2ccc(OC)cc2)C1=O | -22% | 13%
CN(C)CCC=C1c2ccccc2C(C)(C)c2ccccc21 | 4.5µM* | 18µM*
C[C@@H]1[C@@H]2Cc3ccc(O)cc3[C@@]1(C)CCN2CCc1ccccc1 | 20µM* | ?
NC[C@@H]1O[C@H](O[C@H]2[C@H](O)[C@@H](O[C@H]3[C@H](O)[C@H](N)C[C@H](N)[C@H]3O[C@@H]3O[C@H](CO)[C@@H](O)[C@H](O)[C@@H]3N)O[C@H]2CO)[C@@H](N)[C@H](O)[C@@H]1O | 2%[17.8 µM] | 1%[17.8 µM]
CCCCC[C@H](O)/C=C/[C@H]1C(=O)C=C[C@@H]1C/C=C\CCCC(=O)O | 8% | 1%
COc1ccc(-c2nn3ncccc3c2-c2ccnc(Nc3ccc4c(c3)OCCO4)n2)cc1 | 7.1µM* | ?
SMILES | Marburg entry | Lassa entry
CC1(C)C(C(=O)O)N2C(=O)CC2S1(=O)=O (centres undefined) | 2% | 7%
CN(C)CCO[C@@H](c1ccc(Cl)cc1)c1ccccn1 | ? | 9%[17.8 µM]
N#CN | -11% | 3%
C[C@]12CC[C@@H]3c4ccc(OS(=O)(=O)O)cc4CC[C@H]3[C@@H]1CCC2=O | 10% | 1%
CC(C)(C)c1ccc(C(=O)CCCN2CCC(OC(c3ccccc3)c3ccccc3)CC2)cc1 | -67% | 8.9µM*
CCCCCCCCCC(=O)O[C@H]1CC[C@H]2[C@@H]3CCC4=CC(=O)CC[C@]4(C)[C@H]3CC[C@]12C | 19% | -9%
COc1ccc(NC(=O)C[C@H]2C(=O)N(c3ccc(Br)cc3)C[C@@H]2C)cc1 | 22% | -10%
CN1CC(CNC(=O)OCc2ccccc2)CC2c3cccc4c3c(cn4C)CC21 (centres undefined) | 10µM* | ?
CCOCCn1c(N2CCCN(C)CC2)nc2ccccc21 | -7% | -11%
CCN(CC)CCOC(=O)C(Cc1cccc2ccccc12)CC1CCCO1 (centres undefined) | 10µM* | ?
O=C(Nc1cccc(C(=O)NC2CC2)c1)c1ccccc1 | 43% | 11%
CCNC(C)Cc1cccc(C(F)(F)F)c1 (centres undefined) | 11% | 2%
O=C(Cn1cc(COc2ccc(Br)cc2[N+](=O)[O-])nn1)c1ccc(O)cc1 | 19% | 11%
O=C(NCc1ccc(Cl)cc1)c1ccc(Br)o1 | -28% | -5%
O=C1OCCN1C(=O)[C@H]1[C@H](c2ccc(Cl)cc2)C(c2cccc(Cl)c2)=NN1c1ccccc1 | -23% | -22%
Cc1cc2c(c(-c3cnccn3)c1)OC(CNC(=O)c1cc(Cl)ccc1F)C2 (centres undefined) | 25µM* | -2%
O=C1CC[C@H](C(=O)N2CCCCC2)N1 | 9% | 2%
OCc1ccc(-c2nn(Cc3ccccc3)c3ccccc23)o1 | 14µM* | ?
